Data published in PubChem BioAssay (NCI).
This is part of a sample that, as a whole, favours compounds with a hit. Of some 79,000 tested, about 15% had one in any assay. Cut-off read from the data, not from the text of the source: active = growth inhibition above about 70%; inactive = the rest.

Key:
[1] = NCI Yeast Anticancer Drug Screen. Data for the rad50 strain (AID 155);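 note: 0% = growth of vehicle-only cultures of the same strain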; conditions: S. cerevisiae rad50 strain growth inhibition; at 50.0 µM; stronger effect = higher value
Outline: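 Cells are treated with compound, grown, and their growth is then scored against vehicle-only cultures of the same repair-deficient yeast strain.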

[2] = NCI Yeast Anticancer Drug Screen. Data for the mec2-1 strain (AID 157); conditions: S. cerevisiae mec2-1 strain, at 50.0 µM, stronger effect = higher value
Outline: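 mec2-1 yeast strain, carrying an alteration in DNA damage repair or cell cycle control, was exposed to compounds; growth inhibition was measured relative to vehicle-treated controls.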

[3] = NCI Yeast Anticancer Drug Screen. Data for the sgs1 mgt1 strain (AID 161);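 note: 0% = growth of cultures given vehicle only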; conditions: S. cerevisiae sgs1 mgt1 strain, at 50.0 µM, stronger effect = higher value
Outline: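 Growth of a repair-deficient yeast mutant was monitored after compound treatment and expressed as inhibition relative to vehicle-treated cultures.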

[4] = NCI Yeast Anticancer Drug Screen. Data for the cln2 rad14 strain (AID 165);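 note: 0% = growth equal to vehicle treated cultures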; conditions: S. cerevisiae cln2 rad14 strain, at 50.0 µM, stronger effect = higher value
Outline: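 Yeast carrying cln2 and rad14 alterations (cell cycle control and DNA damage repair) were exposed to compounds. Growth inhibition was measured against vehicle-treated controls.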

[5] = NCI Yeast Anticancer Drug Screen. Data for the bub3 strain (AID 167); conditions: S. cerevisiae bub3 mutant strain, at 50.0 µM, stronger effect = higher value
Outline: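 Part of a panel of yeast mutants defective in DNA damage repair or cell cycle regulation. Each strain is grown with compound, and inhibition is calculated relative to solvent-treated cultures.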

[6] = NCI Yeast Anticancer Drug Screen. Data for the mlh1 rad18 strain (AID 175); conditions: S. cerevisiae mlh1 rad18 strain growth inhibition; at 50.0 µM; stronger effect = higher value
Outline: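 Growth inhibition of the yeast strain was measured after compound exposure and expressed relative to vehicle-treated controls. The strain carries defined defects in DNA damage repair.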

Measured: growth inhibition

ClC(Cl)C1OCCOCCO1
inactive: [1] -16.1% | [2] -9.65% | [3] -9.9% | [4] -57.8% | [5] -0.35% | [6] -5.8%

COC(=O)C(C)(C#N)/C(C)=C/C(C)C (stereo not given)
inactive: [1] -12.7% | [2] -20.9% | [3] -12.8% | [4] -3.9% | [5] -24.8% | [6] -33%

COC1=CC(=O)/C(=C(O)/C=C/c2ccccc2)C(=O)C1(C)C
inactive: [1] 3.2% | [2] -1.65% | [3] 16.9% | [4] -2.5% | [5] 14.6% | [6] 29.4%

COC(=O)C(c1ccccc1)C(SCc1ccccc1)c1ccccc1 (stereo not given)
inactive: [1] 2.85% | [2] 1.15% | [3] -18.9% | [4] 0.95% | [5] -7.15% | [6] 4.7%

CC1(C)COC(c2ccc(CC(Cc3ccc(C4(C(C)(C)C)OCC(C)(C)CO4)cc3)C(=O)O)cc2)(C(C)(C)C)OC1
inactive: [1] -7.25% | [2] -19.8% | [3] 3.1% | [4] 5.15% | [5] 3.8% | [6] 5.35%

CC1CN(c2ccc(Cl)cc2)CC(C)(C)OC(=O)O1 (stereo not given)
inactive: [1] -12.2% | [2] -16.1% | [3] -10.6% | [4] 0.2% | [5] 5.45% | [6] -2.5%

OCC(O)C(O)C(O)C(O)CNC(CO)(CO)CO (stereo not given)
inactive: [1] 9.9% | [2] 13.3% | [3] 18.6% | [4] -1.45% | [5] 16.6% | [6] 27.5%

Cc1c([N+](=O)[O-])cc(C(C)(C)C)c(OS(=O)(=O)N(C)C)c1[N+](=O)[O-]
inactive: [1] 34% | [2] 10.4% | [3] 34.5% | [4] 13.1% | [5] 18.1% | [6] 26.6%

Cn1cnc([N+](=O)[O-])c1SC1=NCCS1
inactive: [1] 7.8% | [2] -1.4% | [3] 10.2% | [4] 25.3% | [5] 22.9% | [6] -7.5%

COC(=O)c1cc2/c(=N/O)c3ccccc3sc2o1
inactive: [1] -0.45% | [2] -23.1% | [3] -2.1% | [4] 0.75% | [5] -16.4% | [6] -28.8%

Cc1c(Cl)cc(C(C)(C)C)c(O)c1Cc1c(C)c(Cl)cc(C(C)(C)C)c1O
inactive: [1] 19.4% | [2] -8.3% | [3] -46.6% | [4] 12.3% | [5] 0% | [6] 1.95%

O=C(/C=C/c1ccccc1)NC(=S)Nc1ccccc1F
inactive: [1] 12.1% | [2] -3.1% | [3] -23.9% | [4] -12.4% | [5] 29.7% | [6] 20.6%

O=[N+]([O-])c1cc([N+](=O)[O-])c(C(Cl)C(Cl)c2ccccc2)cc1C(Cl)C(Cl)c1ccccc1 (stereo not given)
inactive: [1] 2.4% | [2] 2.55% | [3] -18.9% | [4] 7.65% | [5] 0.6% | [6] -20.4%

O=C(Nc1ccc(Cl)c(C(F)(F)F)c1)C(=O)c1c(O)c2ccccc2oc1=O
inactive: [1] 9.85% | [2] 4.7% | [3] -11.7% | [4] -38.5% | [5] -19.1% | [6] 5.3%

C1COCCN2CCOCCOCCN(CCO1)CCOCC2
inactive: [1] 3.6% | [2] 11.2% | [3] -0.25% | [4] 12.7% | [5] 23.6% | [6] 23.7%

CCN(CC)CCOCC1CCCN2CCCCC12 (stereo not given)
inactive: [1] -9.5% | [2] -9.8% | [3] -1.75% | [4] 5.75% | [5] 16.1% | [6] -50.1%

CCN=C(C#N)NCC
inactive: [1] 19.2% | [2] -3.75% | [3] 20.9% | [4] 16.6% | [5] 25.2% | [6] 29.8%

O=C(N=Nc1c(O)[nH]c2ccc(Br)cc12)c1ccncc1
inactive: [1] -1.75% | [2] 2.8% | [3] 9.6% | [4] 3.2% | [5] 8.25% | [6] -10.1%

CNC(C#N)c1ccco1 (stereo not given)
inactive: [1] 11.3% | [2] -17.2% | [3] 16% | [4] 8.4% | [5] 13.4% | [6] 22.1%

CN(C)C1C=CS(=O)(=O)C1 (stereo not given)
inactive: [1] -9.55% | [2] -13.9% | [3] -4.4% | [4] -47.5% | [5] 0.95% | [6] -4.95%

CCSc1cccc(C(=O)O)c1
inactive: [1] -23.1% | [2] -2.9% | [3] -3.4% | [4] -27.8% | [5] -22.9% | [6] -7.8%

CC(=O)OC1CC2(c3ccccc3)C(=O)c3ccccc3N2O1 (stereo not given)
inactive: [1] 27.2% | [2] -16.6% | [3] -11.8% | [4] -12.7% | [5] 10.2% | [6] 19.6%

O=C(NC1CCCCC1)NC12CC3CC(CC(F)(C3)C1)C2
inactive: [1] -9.9% | [2] -12.8% | [3] -7.55% | [4] 5.65% | [5] -12.1% | [6] 6.7%

COC1(OC)CCC2=C(C)C(=O)CCC2(CO)C1 (stereo not given)
inactive: [1] 15.7% | [2] -2.95% | [3] -5.95% | [4] -51.8% | [5] -14.4% | [6] -1.9%

C=CC(O)C1OC2OC(C)(C)OC2C2OC(C)(C)OC12 (stereo not given)
inactive: [1] -2.75% | [2] 13.2% | [3] 2.7% | [4] -32.8% | [5] 21.4% | [6] 5.45%

CCCCCCCCCCCCCCCCCCN(C)CC(COC)OP(=O)([O-])OCC[N+](C)(C)C (stereo not given)
inactive: [1] 22.6% | [2] 14.3% | [3] 15.1% | [4] -3.45% | [5] 0.25% | [6] 24.9%

CN(C)c1ccc(C(c2cc3c(cc2O)OCO3)N2CCN(C(c3ccc(N(C)C)cc3)c3cc4c(cc3O)OCO4)CC2)cc1 (stereo not given)
inactive: [1] 39.8% | [2] 31.4% | [3] 28.9% | [4] 9.3% | [5] 13.8% | [6] 36.5%

O=C[C@H](O)CO
inactive: [1] 26.4% | [2] -20.1% | [3] 17.2% | [4] -1.8% | [5] 8.8% | [6] 17.4%

NC(=O)c1csc(C2OC(CO)CC2O)n1 (stereo not given)
inactive: [1] 4.55% | [2] -2.95% | [3] -2.45% | [4] -6% | [5] 0.2% | [6] -2.1%

Oc1cccc2nc3ccccc3cc12
inactive: [1] 4.3% | [2] 1.15% | [3] 16.2% | [4] -10% | [5] 3% | [6] 9.6%

O=C(NCCCl)Nc1ccc2c(c1)CCC2
inactive: [1] 1.55% | [2] 3.3% | [3] 1.55% | [4] -10.8% | [5] 10.8% | [6] 6.7%

CC[C@]12C=CCN3CCC4(c5cc([C@@]6(C(=O)OC)CC7CN(CCc8c6[nH]c6ccccc86)C[C@@H]6CCC[C@H]76)c(OC)cc5N(C)C4[C@](O)(C(=O)OC)C1OC(C)=O)C32 (stereo not given in full)
inactive: [1] -9.2% | [2] 3.8% | [3] -30.6% | [4] -22.1% | [5] -45% | [6] 9.3%

O=C(c1ccccc1)C(CBr)C(Br)c1ccccc1 (stereo not given)
inactive: [1] -17.4% | [2] 24.7% | [3] 10.1% | [4] -24.8% | [5] 16.9% | [6] 1.75%

O=C1OC(C(=O)O)Cc2ccccc21 (stereo not given)
inactive: [1] -16.1% | [2] -15.2% | [3] -3.15% | [4] -5.1% | [5] -2.3% | [6] -13.3%

CCOC(=O)/C(=C/c1cccc2ccccc12)P(=O)(OCC)OCC
inactive: [1] 36.6% | [2] 50.9% | [3] 51.7% | [4] 29.4% | [5] 37.1% | [6] 52.4%
